ELG1 repair inh: inhibitors of ELG1-dependent DNA repair in HEK293T cells; Potency, µM (doses to about 46.1 µM), for the others: at the top dose activity change, negative = inhibition, actives largely listed as inhibitors; 2.3% of 330,000 active; HEK293T ELG1-luciferase reporter, luminescence, 16 h; DNA damage induced by 5-fluorouridine; further: nearly all actives have a fitted effect of over 55% in size
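5-Fluorouridine DNA damage + compound/DMSO, 2,000 cells/well, 16 h, 37 °C/5% CO2. ONE-Glo, 30 min RT, luminescence. Readout = decrease in reporter signal.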
RORgamma inh: blocks mouse ROR gamma transcriptional activity. Drosophila S2 Gal4-RORgamma UAS-luciferase reporter, 20 h. Potency, µM (top dose mostly 53.6 µM), without a hit: at the highest dose activity change, negative = inhibition, hits mostly inhibitors. 5.4% of 310,000 active. P51450; further: nearly all actives have a fitted effect of over 60% in size
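Stable Schneider cell line, Gal4 DNA-binding domain fused to ROR gamma, UAS-luciferase. Cmpd 1 hr RT → CuSO4 700 uM final → 20 hr RT → luciferase reagent 10 min → luminescence.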
VP16 counter: counter-screen for ROR gamma inhibitors: Gal4-VP16 reporter; Drosophila S2 Gal4-VP16 UAS-luciferase, luminescence, 20 h; Potency, µM (highest dose often 53.6 µM), for the others: at the highest dose activity, negative = inhibition, usual class: inhibitors; 3.5% of 310,000 active; AID 2546;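 further: Gal4-VP16 expression switched on by copper sulfate through the metallothionein promoter; nearly all actives have a fitted effect of over 50% in size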
12-LOX inh: blocks human arachidonate 12S-lipoxygenase; purified 12hLO, xylenol orange hydroperoxide absorbance; P18054; AID 1671190; 1.1% of 580,000 active; Potency, µM (series often up to 108 µM), for inactives: at the highest dose activity change, negative = inhibition, actives largely listed as inhibitors
Target sequence (P18054 whole entry, looked up): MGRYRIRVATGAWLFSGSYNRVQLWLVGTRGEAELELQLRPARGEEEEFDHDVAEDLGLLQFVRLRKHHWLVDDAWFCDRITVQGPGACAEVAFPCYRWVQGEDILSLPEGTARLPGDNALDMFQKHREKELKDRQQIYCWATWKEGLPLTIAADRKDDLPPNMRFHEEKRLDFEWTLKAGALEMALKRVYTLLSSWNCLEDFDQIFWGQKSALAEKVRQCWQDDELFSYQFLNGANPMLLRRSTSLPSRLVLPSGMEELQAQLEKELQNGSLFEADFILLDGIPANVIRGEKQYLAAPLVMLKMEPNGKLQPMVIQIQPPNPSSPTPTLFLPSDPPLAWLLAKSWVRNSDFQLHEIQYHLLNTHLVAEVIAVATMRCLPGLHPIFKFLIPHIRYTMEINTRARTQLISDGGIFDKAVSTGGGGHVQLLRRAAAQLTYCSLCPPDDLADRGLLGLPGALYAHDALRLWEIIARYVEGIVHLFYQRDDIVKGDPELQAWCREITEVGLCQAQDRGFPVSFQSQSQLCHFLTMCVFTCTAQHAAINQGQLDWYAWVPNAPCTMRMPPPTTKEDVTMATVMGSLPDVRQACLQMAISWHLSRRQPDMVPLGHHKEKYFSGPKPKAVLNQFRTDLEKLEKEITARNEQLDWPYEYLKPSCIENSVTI
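Purified human 12hLO (150 nM final) in 25 mM Hepes, 0.01% Triton X-100, pH 7.0 was preincubated 15 min at room temperature with compound. Then 40 uM arachidonic acid was added, 30 min. Hydroperoxide was read by Fe-XO absorbance ratio 573/405 nm.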
DT40 TDP1 CPT: growth inhibition of DT40 Tdp1-/-;hTDP1 cells with camptothecin (screen for TDP1 inhibitors); chicken DT40 Tdp1-/-;hTDP1 cells + 20 nM CPT, ATP luminescence, 48 h; AID 686979; Potency, µM (doses to about 46.2 µM), inactives show at the top dose activity change, negative = growth inhibition, most hits filed as inhibitors; 12% of 420,000 active; further: nearly all actives have a fitted effect of over 55% in size
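Chicken DT40 Tdp1-/- cells stably complemented with human TDP1 were seeded at 400 cells/well in medium containing 20 nM camptothecin, exposed to pin-transferred compounds, and grown at 37 °C for at least 48 hr. Viability was read as ATP luminescence.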
TDP1 cell noCPT: qHTS for Inhibitors of human tyrosyl-DNA phosphodiesterase 1 (TDP1): qHTS in cells in absence of CPT | Potency, µM (highest dose often 46.2 µM), inactives show at the highest dose activity change, negative = growth inhibition, hits mostly inhibitors | 15% of 420,000 active | DT40 Tdp1-/- hTDP1 cells, no CPT, ATP luminescence, 48 h; further: nearly all actives have a fitted effect of over 55% in size
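Stably hTDP1-transfected Tdp1-null chicken DT40 cells were treated with library compounds minus camptothecin and grown for at least 48 hr at 37 °C, after which cellular ATP was quantified by luminescence.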
Starred values were filed as active, the others as inactive; ? = inconclusive; · = no result shown; [ ] = dose if it differs, or a comment. Hits are enriched below; roughly 15% of the tested compounds scored in any of these assays. The call rests on the fitted dose curve; in most records, active means well fitted curve in the direction sought with a large enough effect; inconclusive means small, poorly fitted or top-dose-only effect, or another doubt; inactive means no such curve, though single readings can be large; an effect the other way counts as inactive or inconclusive. On the % scale 0 is the no-effect control and ±100 the full control effect; potency means the concentration at half of the fitted maximal effect.

SMILES | ELG1 repair inh | RORgamma inh | VP16 counter | 12-LOX inh | DT40 TDP1 CPT | TDP1 cell noCPT
COc1ccc(N2C(=O)C(CC(=O)Nc3ccccc3)N(CCc3ccc(OC)c(OC)c3)C2=O)cc1 (centres undefined) | -28% | 0% | 3% | 1% | -15% | -24%
COc1cc(Oc2ccccc2)nc(N)n1 | · | · | · | 229% | 2% | -13%
COc1cc(/C=N/N2CCCCC2)cc(OC)c1O | 7% | -3% | -1% | ? | 18µM* | 18µM*
Cc1c(-c2ccc(Cl)cc2)[n+](=O)c(-c2ccccc2)cn1[O-] | ? | -1% | -2% | -21% | -8% | ?
CCOc1ccc2[nH]c3nc(SCC(=O)NC4CC4)nnc3c2c1 | 1% | 12% | 2% | 8% | ? | ?
O=C(O[C@H]1CC[C@@]23CCCN2C(=O)CCC[C@H]3C1)c1ccc(Br)cc1 | · | · | · | 2% | · | ·
O=C(CC(=O)c1ccccc1)Nc1cccc([N+](=O)[O-])c1 | · | · | · | -24% | ? | ?
CCn1c(COc2ccc(C)cc2)nnc1SCC(=O)Nc1cc(OC)ccc1OC | ? | -15% | 0% | 0% | ? | 21µM*
CC1(C)CS(=O)(=O)N(c2ccc(C(=O)Nc3ccc4c(c3)OCO4)cc2)C1=O | · | · | · | 65% | · | ·
O=C(Nc1ccc(OCC(F)(F)C(F)F)c(C(F)(F)F)c1)c1ccccc1O | ? | 7.9µM* | -8%[0.365 µM] | -26% | ? | 18µM*
CCOc1cc(/C=C/C(=O)c2ccc(Cl)c(Cl)c2)ccc1O | · | · | · | 6.3µM* | · | ·
S=C(NCc1ccco1)Nc1ccc(Cl)c(Cl)c1 | 2% | 13µM* | 16µM* | 28µM* | ? | ?
CCc1ccc(CC2S/C(=C(\C#N)C(C)=O)NC2=O)cc1 (centres undefined) | 0% | 0% | -9% | ? | 1.6µM* | 2.3µM*
N/C(=N\OC(=O)/C=C/c1ccccc1)c1ccccn1 | ? | -36% | -15%[10 µM] | -5% | 0% | -24%
CC(=O)N(c1ccc(Cl)cc1)c1cn(C(C)=O)c2ccccc12 | -1% | 28% | -7% | 30% | 4% | -28%
CC1(C)CC[C@]2(C(=O)O)C(O)C[C@@]3(C)C(=CCC4[C@@]5(C)CCC(O)C(C)(C)C5CC[C@@]43C)C2C1 (some centres undefined) | · | 1.4µM* | -29% | · | 4% | 23%
CN1OC[C@@H]2CN(S(=O)(=O)c3cccc4ccccc34)[C@H](c3ccc(-c4ccccc4)cc3)C[C@@H]21 | · | · | · | -4% | ? | 23µM*
O=C(NNC(=S)NCc1cccs1)c1c[nH]c2ccccc12 | · | · | · | -10% | · | ·
CCOCC(=O)Nc1c(C(=O)Nc2ccc3c(c2)OCCO3)oc2ccccc12 | ? | -40% | -29% | 3% | ? | 8.2µM*
NC(=O)c1ccccc1NC(=O)C1CCCN(c2ncnc3onc(-c4ccc(F)cc4)c23)C1 (centres undefined) | · | · | · | 1% | 13µM* | 15µM*
COc1cccc(Nc2nc3c(S(=O)(=O)c4ccccc4)nnn3c3ccsc23)c1 | · | · | · | -7% | · | ·
CC1(C)COCCN1C(=O)c1cccc(CN2CCCC2)c1 | · | · | · | -28% | · | ·
COc1ccccc1NC(=S)N(c1ccccc1)C(C)C | 7% | ? | -5% | 3% | -19% | -25%
CCc1ccccc1N1CC(C(=O)Nc2cc(S(=O)(=O)N3CCCC3)ccc2Cl)CC1=O (centres undefined) | ? | · | · | ? | ? | 15µM*
C=CCn1c(NCc2ccc(C)cc2)nc2c1c(=O)[nH]c(=O)n2C | · | · | · | -4% | · | ·
SMILES | ELG1 repair inh | RORgamma inh | VP16 counter | 12-LOX inh | DT40 TDP1 CPT | TDP1 cell noCPT
Cc1ccc(NC(=O)CSCc2cnn(-c3ccccc3)c2-n2cccc2)c(Cl)c1 | · | · | · | -21% | ? | ?
CC(C)(C)c1ccc(C(=O)NCCC(=O)NC2=NCCS2)cc1 | 28% | · | · | ? | -17% | -22%
CCOC(=O)c1ccc(-c2ccc(/C=C(\C#N)C(=O)NCc3cccs3)o2)cc1 | ? | ? | 3.2µM* | 13% | 23µM* | 18µM*
O=c1c(S(=O)(=O)c2ccccc2)c[nH]c2cc(F)c(F)cc12 | · | · | · | -26% | · | ·
Cc1cccc(OCC(=O)N(Cc2cccs2)c2ccc(Cl)cc2)c1C | · | · | · | 0% | ? | ?
CC(C)NC(=O)c1ccc2c3n(nc2c1)-c1ccccc1CO3 | ? | 4µM* | 4.5µM* | 4% | ? | 21µM*
Cc1ccc(S(=O)(=O)N(C)C)cc1NC(=O)COc1ccc(-c2nnco2)cc1 | -7% | 0% | -6% | 10% | -6% | -14%
Cc1noc(C)c1-c1ccc(C(=O)NCc2cccs2)c2occc12 | · | · | · | -4% | ? | ?
COc1ccccc1NC(C)(C)c1nnnn1-c1ccc(OC)c(OC)c1 | · | · | · | -25% | · | ·
O=C(NC1CCCC1)C(c1ccc(Cl)cc1)N(Cc1ccc(F)cc1)C(=O)CCl (centres undefined) | -2% | 19% | 0% | · | 2.6µM* | 2.6µM*
C=CCOc1ccc(CN(C)CC(O)COc2ccc(CCC(C)=O)cc2)cc1 (centres undefined) | -8% | -29% | -15% | -26% | ? | 16µM*
COc1cccc(NC(=O)CN(C)C(=O)c2cccc(S(=O)(=O)N3CCN(c4ccc(F)cc4)CC3)c2)c1 | ? | · | · | 11% | 16µM* | 16µM*
COc1ccccc1N1CCN(C(=O)c2cc3c(C)nc4ccccc4c3o2)CC1 | 13µM* | 42% | ? | 12% | 6.5µM* | 4.1µM*
COc1ccc(-c2cn(-c3ccc(Br)cc3)c3[n+]2CCS3)cc1 | -18% | 6% | ? | -13% | 8.2µM* | 6.5µM*
COC(=O)c1ccc(N2C(=O)Cc3cc(OC)c(OC)cc3C2c2ccc(F)cc2)cc1 (centres undefined) | · | · | · | -9% | 15µM* | ?

Source: PubChem BioAssay (National Center for Advancing Translational Sciences (NCATS))
